# Bioassay records (PubChem)
# This is a sample that favours compounds with a hit; in the whole collection about 1.1% have one here.
# RPL19A-GFP yeast – modulators of TOR pathway RPL19A-GFP in S. cerevisiae. percent response vs DMSO, % at 10 µM. S. cerevisiae RPL19A-GFP strain, flow cytometry, 3 h; stronger effect = lower value. 330,000 tested, 0.3% active;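 active = percent response vs DMSO below 50%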;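 also: median channel GFP fluorescence of the barcoded RPL19A-GFP strain; ratio of sample median GFP to plate DMSO average so 100% = DMSO; lower means less RPL19A-GFP as with rapamycin TOR inhibition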
# AGP1-GFP MLPCN – alters AGP1-GFP fluorescence in TOR pathway yeast screen; GFP response vs DMSO, % at 10 µM; AID 2066; 320,000 tested, 0.02% active; S. cerevisiae AGP1-GFP multiplex flow cytometry, 3 h; GFP as percent of DMSO wells;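 active = GFP response relative to DMSO above a set limit, near screen average plus 3 SD, cut at about 150% in these data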;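 also: median GFP channel fluorescence of the gated AGP1 strain per well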
# MEP2-GFP yeast – alters MEP2-GFP fluorescence in TOR pathway yeast screen. GFP response vs DMSO, % at 10 µM. 330,000 tested, 0.51% active. S. cerevisiae MEP2-GFP strain, flow cytometry GFP, 3 h; 100% = DMSO control level. AID 2016;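 active = GFP response versus DMSO above a set limit, roughly screen mean plus 3 SD, cut at about 180% in these data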;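 also: median GFP fluorescence of the barcode-gated MEP2-GFP cells per well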
# CIT2-GFP yeast – yeast TOR pathway CIT2-GFP modulation; S. cerevisiae CIT2-GFP strain, flow cytometry, 3 h; 100 means same as DMSO wells; GFP response vs DMSO, % at 10 µM; 320,000 tested, 0.065% active;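 active = GFP response relative to DMSO above a set limit, near the screen mean plus 3 SD, cut at about 150% in these data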;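 also: ratio of well median GFP fluorescence to mean of DMSO wells on the plate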
# VLA-4 inh – inhibition in a human VLA-4 binding assay; 330,000 tested, 0.2% active; AID 2557; inhibition, % (about 7 µM as worked out from the volumes in the protocol); VLA-4 expressing cells, ligand binding flow cytometry; P13612; in the data active = inhibition above about 50%
# Target sequence (P13612 whole entry, looked up): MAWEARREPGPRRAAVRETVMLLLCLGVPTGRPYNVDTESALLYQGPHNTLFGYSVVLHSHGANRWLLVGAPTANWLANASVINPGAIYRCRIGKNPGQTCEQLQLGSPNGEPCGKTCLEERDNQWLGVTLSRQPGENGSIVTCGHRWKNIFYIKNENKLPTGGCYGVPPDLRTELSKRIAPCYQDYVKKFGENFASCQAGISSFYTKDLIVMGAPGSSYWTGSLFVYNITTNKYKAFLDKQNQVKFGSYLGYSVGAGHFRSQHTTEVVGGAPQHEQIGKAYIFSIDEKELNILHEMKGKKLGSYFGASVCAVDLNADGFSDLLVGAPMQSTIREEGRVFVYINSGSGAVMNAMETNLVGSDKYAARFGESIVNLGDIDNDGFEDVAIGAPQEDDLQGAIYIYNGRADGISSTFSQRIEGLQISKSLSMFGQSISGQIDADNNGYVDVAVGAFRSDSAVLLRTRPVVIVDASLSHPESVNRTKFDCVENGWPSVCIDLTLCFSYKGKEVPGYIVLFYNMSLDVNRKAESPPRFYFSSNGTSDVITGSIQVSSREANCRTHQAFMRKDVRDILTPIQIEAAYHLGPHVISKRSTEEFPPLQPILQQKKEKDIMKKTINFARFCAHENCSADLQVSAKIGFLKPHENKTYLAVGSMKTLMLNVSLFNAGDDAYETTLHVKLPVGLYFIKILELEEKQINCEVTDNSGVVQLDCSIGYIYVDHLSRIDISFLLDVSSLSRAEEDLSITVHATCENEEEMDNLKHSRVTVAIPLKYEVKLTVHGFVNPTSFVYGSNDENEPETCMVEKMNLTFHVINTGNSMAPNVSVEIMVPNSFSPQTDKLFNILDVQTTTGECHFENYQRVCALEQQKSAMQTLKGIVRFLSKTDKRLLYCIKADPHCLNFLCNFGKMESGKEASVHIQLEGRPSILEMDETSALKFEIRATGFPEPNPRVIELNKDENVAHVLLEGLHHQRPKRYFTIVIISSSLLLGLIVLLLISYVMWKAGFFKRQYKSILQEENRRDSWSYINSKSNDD
# LAP4-GFP MLPCN – alters LAP4-GFP fluorescence in TOR pathway yeast screen; S. cerevisiae LAP4-GFP multiplex, flow cytometry GFP, 3 h; median GFP as percent of DMSO wells; GFP response vs DMSO, % at 10 µM; 320,000 tested, 0.34% active; AID 2023;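 active = GFP response vs DMSO above a set limit, about the screen mean plus 3 SD, cut at about 150% in these data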
# LAP4 cherry2 – second confirmation of modulators of TOR reporter LAP4-GFP in yeast; shares compounds with LAP4-GFP MLPCN; S. cerevisiae LAP4-GFP strain, flow cytometry GFP, 3 h; GFP response vs DMSO, % at 10 µM; 590 tested, 20% active; AID 2621;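 active = GFP signal as percent of the solvent control above about 150%, meaning raised reporter expression, limit read from the data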;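 also: ratio of well median GFP fluorescence to plate DMSO mean so 100% = DMSO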
# MEP2-GFP pick2 – second confirmation of modulators of TOR reporter MEP2-GFP in yeast. GFP response vs DMSO, % at 10 µM. AID 2622. S. cerevisiae MEP2-GFP strain, flow cytometry GFP, 3 h. 590 tested, 10% active. shares compounds with LAP4-GFP MLPCN;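 active = GFP signal above 150% of the solvent control wells, that is a rise of more than half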;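 also: median channel GFP fluorescence of all gated yeast cells per well; ratio of median GFP to plate DMSO average so 100% = DMSO level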
# RPL19A GFP CP2 – yeast RPL19A-GFP TOR reporter modulation, second cherry pick; GFP response vs DMSO, % at 10 µM; shares compounds with LAP4-GFP MLPCN; AID 2623; S. cerevisiae RPL19A-GFP strain, flow cytometry GFP, 3 h; stronger effect = lower value; 100% means same as DMSO wells; 590 tested, 3% active;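 active = under 65% GFP response relative to DMSO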;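 also: median GFP channel fluorescence per well over the all cells gate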
# CIT2-GFP pick2 – second confirmation of modulators of TOR reporter CIT2-GFP in yeast. shares compounds with LAP4-GFP MLPCN. S. cerevisiae CIT2-GFP strain, flow cytometry GFP, 3 h; DMSO control wells read 100%. GFP response vs DMSO, % at 10 µM. 590 tested, 8% active. AID 2624;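 active = GFP response vs DMSO above about 150%, limit read from the data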;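 also: median green fluorescence per well over all gated yeast cells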
# AGP1-GFP pick2 – yeast AGP1-GFP TOR reporter modulation, second cherry pick. 590 tested, under 10 active. shares compounds with LAP4-GFP MLPCN. AID 2643. S. cerevisiae AGP1-GFP strain, flow cytometry GFP, 3 h. percent response vs DMSO, % at 10 µM;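 active = over 150 percent of DMSO response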;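 also: median GFP channel fluorescence over all cells without mother daughter split; sample median GFP divided by mean DMSO control so 100% equals DMSO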
# s288c autofluor – compound is autofluorescent in yeast s288c cells; 610 tested, under 10 active; fluorescence change (kMESF span) at 33 µM; S. cerevisiae s288c, 520 nm autofluorescence, flow cytometry, 3 h; stronger effect = higher value; zero means same as solvent-only cells; shares compounds with LAP4-GFP MLPCN;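 active = fluorescence span over the dose series, or activity score, above about 33, limit read from the data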
# Starred values were filed as active, the others as inactive; i = inactive; / = no result given; [ ] = another dose, or the depositor's remark.
SMILES,RPL19A-GFP yeast,AGP1-GFP MLPCN,MEP2-GFP yeast,CIT2-GFP yeast,VLA-4 inh,LAP4-GFP MLPCN,LAP4 cherry2,MEP2-GFP pick2,RPL19A GFP CP2,CIT2-GFP pick2,AGP1-GFP pick2,s288c autofluor
Cc1cc(=O)oc2c3c(cc(OCC(=O)NCc4ccccc4)c12)OC(C)(C)CC3,94.7,96.6,94.1,97.1,-21.7,103.9,/,/,/,/,/,/
Fc1ccc2[nH]c3c(Cl)ncnc3c2c1,93.2,106.2,106.5,95.2,-0.8,98.2,/,/,/,/,/,/
COc1ccc(C2OC34CCCCC3C(C#N)(C#N)C2(C#N)C(=N)O4)cc1 (centres undefined),63.3,31.6,139.3,79.6,10.7,93.0,94.2,96.1,99.5,105.7,95.5,/
CCn1c(=O)c(C(=O)Nc2nc3ccccc3[nH]2)c(O)c2ccccc21,66.9,39.8,125.7,84.5,5.3,176.3*,/,/,/,/,/,4.44
COC(=O)c1cn(CCC#N)nc1-c1ccc2ccccc2c1,99.6,89.6,89.2,98.2,15.6,93.1,/,/,/,/,/,/
CCCc1cc(NCc2ccccn2)n2nc(C)c(-c3ccccc3)c2n1,90.3,70.4,98.7,66.9,0.7,157.6*,/,/,/,/,/,2.02
CC(=O)N(\C=C/C=C/C=C1\Sc2ccccc2C1=O)c1ccccc1,113.0,105.2,283.1*,200.4*,-397.0,166.6*,/,/,/,/,/,9.97
CCCS(=O)(=O)c1nnnn1-c1cccc(OC)c1,80.3,78.9,90.0,66.7,19.1,203.9*,/,/,/,/,/,2.04
O=C1C=C(Nc2ccc(Cl)cc2)C(=O)N1c1ccc(Cl)cc1,101.2,96.1,99.6,100.9,4.1,97.9,96.2,96.1,98.7,104.3,97.2,0.2
CC(=O)Oc1ccc(N2C(=O)C3C4C=CC(O4)C3C2=O)cc1 (centres undefined),98.5,100.2,98.3,100.3,8.7,118.2,/,/,/,/,/,0.1
Cc1ccc(NC(=O)c2cc(N3C(=O)C=CC3=O)ccc2Cl)cc1C,70.3,99.9,91.4,66.2,32.7,114.7,156.3*,167.7*,77.7,105.7,88.3,1.31
COc1cc(OC)cc(C(=O)Nc2cccc3cccnc23)c1,102.1,92.3,102.8,99.9,8.8,98.8,/,/,/,/,/,/
COc1cccc(CNC(=O)c2ccc3c(c2)N(C)CCS3)c1OC,63.9,154.1*,758.7*,161.4*,-4.5,258.4*,99.2,99.6,98.7,98.7,97.1,/
C#CCOc1c(Cl)cc(C2C3=C(CCCC3=O)N(CC(=O)O)C3=C2C(=O)CCC3)cc1OC,51.9,32.6,117.3,79.9,30.5,87.5,104.2,117.0,101.5,111.2,99.0,/
CCOc1ccc(NC(=O)CSc2nc3ccccc3nc2N2CC(C)OC(C)C2)cc1 (centres undefined),96.8,96.2,96.8,94.7,-7.8,97.1,/,/,/,/,/,/
O=C(Nc1cccc(S(=O)(=O)N2CCCCC2)c1)C1COc2ccccc2O1 (centres undefined),93.1,91.9,93.2,101.0,4.7,93.8,/,/,/,/,/,/
Cc1ccc(S(=O)(=O)/C(C#N)=C/c2c(Oc3ccc(Cl)cc3)nc3c(C)cccn3c2=O)cc1,52.2,21.4,383.6*,103.8,-18.3,80.7,102.2,101.3,100.6,94.6,99.7,/
Cc1ccsc1/C=N/Nc1ncc(Cl)cc1Cl,/,77.2,110.5,79.4,3.9,300.2*,/,/,/,/,/,1.01
C=CC[C@@H](CC(=O)OC(C)(C)C)C(=O)OC[C@@H]1CCCN1C(=O)[C@@H](CC=C)CC(=O)N[C@H](CO)Cc1ccccc1,83.1,95.0,97.7,66.3,5.3,197.9*,99.2,94.3,99.5,105.7,95.2,/
CCOc1cc(C=C2C(=O)c3ccccc3C2=O)ccc1OCC(=O)Nc1ccc(C)cc1,104.5,108.5,109.3,104.9,2.5,109.5,96.2,99.8,101.9,100.7,99.6,-0.2
CC(C)C(NC(=O)OC(C)(C)C)C(=O)NC(CCC(=O)OCc1ccccc1)C(N)=O (centres undefined),101.7,94.7,91.7,91.3,3.6,96.7,/,/,/,/,/,/
O=C(CSc1nc2ccccc2c(=O)n1-c1ccccc1)N1CCc2ccccc2C1,98.7,99.4,115.1,101.8,8.3,97.5,/,/,/,/,/,/
O=C(c1ccc(S(=O)(=O)Nc2ccccc2)cc1)N1CCOCC1,99.8,98.4,101.6,94.6,8.8,96.2,/,/,/,/,/,/
Cc1ccc(S(=O)(=O)Cn2nnnc2C(CC(C)C)N2CCC(C(N)=O)CC2)cc1 (centres undefined),107.2,98.0,99.0,104.6,-5.3,94.1,/,/,/,/,/,/
CCn1c(=O)c([N+](=O)[O-])c(NCc2ccco2)c2ccccc21,92.1,96.3,109.0,95.1,14.3,201.1*[may fluoresce green],104.2,115.3,97.8,107.1,100.8,/
SMILES,RPL19A-GFP yeast,AGP1-GFP MLPCN,MEP2-GFP yeast,CIT2-GFP yeast,VLA-4 inh,LAP4-GFP MLPCN,LAP4 cherry2,MEP2-GFP pick2,RPL19A GFP CP2,CIT2-GFP pick2,AGP1-GFP pick2,s288c autofluor
COc1ccc(N=Nc2ccc(O)c3ncccc23)cc1,95.6,97.9,116.1,102.0,13.1,215.3*,/,/,/,/,/,0.51
COc1ccc(C2=NS(=O)(=O)N(C)C(C(=O)N3CCN(C)CC3)=C2)cc1,100.4,105.0,98.1,111.9,-0.8,106.5,/,/,/,/,/,/
c1ccc(CNc2cnccn2)cc1,96.8,97.0,98.0,97.9,8.5,97.7,/,/,/,/,/,/
COc1ccc(OC)c(NC(=O)COc2ccc3c(c2)CCC3)c1,97.3,99.0,98.1,95.1,15.8,91.1,/,/,/,/,/,/
COc1cccc(N=Nc2ccc(O)c3ncccc23)c1,103.2,88.9,103.0,103.8,11.0,179.7*,/,/,/,/,/,0.2
Cc1ccc(NC(=O)c2cc(-n3cnnc3)ccc2Cl)cc1,108.5,94.5,97.9,104.1,11.7,104.8,/,/,/,/,/,/
CC(C)N(C(=O)COC(=O)c1ccc(Cl)c(S(N)(=O)=O)c1)C(C)C,81.9,112.6,104.6,82.4,5.2,174.2*,101.9,104.8,102.1,98.4,102.8,/
Cc1nc(-c2cccc(S(=O)(=O)N3CCCC(C)C3)c2)cs1 (centres undefined),95.0,82.1,100.9,102.1,9.6,98.2,/,/,/,/,/,/
